In the library only some 1.3% were active in any assay of this set; here they are far more common.
p53 reactivator – re-activators of mutant p53; H1299 p53-A138V BP100-luciferase reporter, luminescence, 24 h; Potency, µM (series often up to 92.2 µM), for the others: top-dose activity change, positive = activation, most hits filed as activators; actives 0.063% (n = 320,000); AID 504706; further: potency means the concentration at half of the fitted maximal effect; % of control where 0% means no effect; nearly all actives have a fitted effect of over 45% in size
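p53-null H1299 cells stably carrying temperature-sensitive p53-A138V and a BP100-luciferase reporter were pinned with compounds (4-point, 1:5 series) and held 24 hrs at 37 deg C. Luminescence was read 10 min after detection reagent.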
Mito fusion act – blocks mitochondrial division or promotes mitochondrial fusion; S. cerevisiae fusion-defective mutant growth rescue, CellTiterGlo 48 h; Potency, µM (series often up to 46.1 µM), without a hit: top-dose growth rescue (activation), actives largely listed as activators; actives 0.23% (n = 320,000); further: potency means the concentration at half of the fitted maximal effect; % of control where 0% means no effect; nearly all actives have a fitted effect of over 45% in size
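Luminescent cell viability in 1536-well qHTS format served as the measure of rescued growth in ts fusion-mutant S. cerevisiae cultured on non-fermentable YPEG for 48 hours at 37C.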
TCR act – activates T cell receptor signaling; primary human leukocytes, anti-CD3, IL-2 HTRF, 48 h; Potency, µM (highest dose often 9.22 µM), inactives show top-dose activation of IL-2 secretion, actives largely listed as activators; 330,000 tested, under 10 active; further: % of control where 0% means no effect
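Readout: HTRF IL-2, Eu-cryptate/d2 antibody pair, 320nm excitation, 665nm emission. Stimulus: a-CD3 beads, no co-stimulation. Cells: primary human leukocytes. Exposure: 48 hr with compound.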
BRCA1 expr up – activators of BRCA1 expression | actives 1.1% (n = 380,000) | MCF7-BRCA1-FFLuc reporter, luminescence, 48 h; response scale: scaled: vehicle 0%, 10 µM genistein 100% | AID 624202 | Potency, µM (series often up to 46.1 µM), inactives show at the highest dose activation, usual class: activators; further: potency means the concentration at half of the fitted maximal effect; nearly all actives have a fitted effect of over 80% in size
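Using MCF7 cells harboring a BRCA1 firefly luciferase reporter, plated 2 h before compound pinning, the screen measured luminescence after 48 h incubation. Responses were normalized to DMSO and 10 microM genistein, then fitted for concentration-effect.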
IL2 activator – activates IL-2 in a cell-based reporter assay. actives 0.065% (n = 360,000). IL-2 activation reporter assay, cell-based qHTS; stimulated with anti-CD3/CD4/CD28 beads; in transgenic mouse T cells. activation, % (series mostly up to about 46 µM); in the data active means activation above about 50%; inconclusive means mostly about 30% to 49%; further: 0% is about no effect
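Readout is EGFP and DsRed signal by fluorescent plate cytometry after 18 h at 37 degrees C. Transgenic mouse T cells (750/well) received compound for 60 min before bead stimulation (anti-CD3, anti-CD4, anti-CD28); memory T cells served as non-tolerant control.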
Numbers without * were called inactive; ? = inconclusive; nt = not tested or not shown; ! = not active in a repeat; [ ] = dose if it differs, or a comment. Unless noted, the call rests on the fitted dose curve; in most records, active means well fitted curve in the direction sought with a large enough effect; inconclusive means small, poorly fitted or top-dose-only effect, or another doubt; inactive means no such curve, though single readings can be large; an effect the other way counts as inactive or inconclusive.

SMILES | p53 reactivator | Mito fusion act | TCR act | BRCA1 expr up | IL2 activator
COc1cccc(Cn2ncc3c4sc(B(O)O)cc4n(C)c3c2=O)c1 | nt | 0.0% | nt | nt | nt
COc1ccc(CCNC(=O)c2ccc3c(c2)N(Cc2c(F)cccc2Cl)C(=O)CS3)cc1OC | nt | -0.2% | nt | nt | nt
Cc1sc2ncnc(Sc3ccccc3C(=O)Nc3ccc(C#N)cc3)c2c1C | 1.9% | 12.6µM* | 4.0%[46.1 µM] | -61.5% | -1.5
O=C(CNc1cccc(F)c1)N1CCc2ccccc2C1 | ? | 5.7% | 2.3% | 7.94µM* | 1.3
O=C(COc1ccccc1C(=O)Nc1ccccc1)Nc1ccccc1F | nt | nt | nt | -5.1% | nt
O=C(NCCc1ccccc1)C(=O)NCC1CCCO1 (stereo not given) | 21.9% | -0.8% | 3.0% | 12.6µM* | -1.8
Cc1ccc2c(c1)C(c1ccncc1)=NNC(c1ccccc1)=N2 | 11.7% | 8.1% | -3.6% | 0.0% | -2.2
CC(=O)N(C)c1ccc(N=NC2C(=O)N(C(N)=S)N=C2C)cc1 (stereo not given) | nt | 21.5% | -4.7% | 3.98µM* | -0.1
COc1ccc2oc(=O)c(-c3nnc(N)s3)cc2c1 | 12.4% | 0.9% | 3.0% | 14.1µM* | 1.4
CCCCCCOc1ccc(/C=C/C(=O)N2CCOCC2)cc1OC | -21.5% | 9.4% | -5.4% | 5.5% | 8.4
O=C(Cn1cccc1C(=O)c1ccccc1)NCCCc1ccccc1 | 15.4% | 7.0% | 3.0% | 11.0% | -1.0
COc1cc2ccccc2cc1-c1nnc(COc2ccccc2)o1 | 1.0% | 10µM* | -5.9% | 0.9% | -2.4
CN(C)c1ccc(/C=C/c2ccc3cc(F)ccc3n2)cc1 | nt | nt | nt | 59.0% | nt
CCNc1nc(N)c(C(=O)c2ccc(Cl)s2)s1 | ? | 1.5% | 4.0% | 5.01µM* | -0.6
Cc1cc(N/N=C/c2cccc(Br)c2)nc2ccccc12 | ? | -5.4% | 3.9%[46.1 µM] | ? | -0.1
FC(F)(F)c1ccccc1N/N=C/c1cccnc1 | 5.1% | -11.1% | -2.2% | 27.8% | -0.5
O=C(c1cc(S(=O)(=O)N2CCN(c3ccccc3)CC2)ccc1Cl)N1CCCCCCC1 | -3.6% | 14.1µM* | nt | -50.4% | -0.9
CCOc1ccc(NC(=O)N2CCc3ccccc3C2)cc1 | 20.4% | -1.0% | -6.7% | 58.7% | -2.4
CCOc1cccc(C(=O)NC(=S)Nc2ccccc2)c1 | ? | 1.5% | 0.6%[46.1 µM] | 11.2µM* | -0.5
COc1cccc(CNC(=O)CSC2=Nc3ccccc3N=C(c3ccc(F)cc3)C2)c1 | nt | nt | nt | -32.3% | nt
CN(C)c1ccc(CNC(=O)C2CCN(c3nnc(-n4cccc4)s3)CC2)cc1 | nt | nt | nt | -5.4% | nt
c1ccc(OCCNc2ccn3nc(-c4ccco4)cc3n2)cc1 | nt | nt | nt | 14.1µM* | 0.4
CCOc1ccccc1CNC(=O)CN1C(=O)CCc2cc(S(=O)(=O)N3CCCCC3)ccc21 | nt | nt | nt | -4.6% | nt
Nc1nc(-c2ccc(Oc3ccccc3)cc2)cs1 | 28.5% | -17.8% | nt | 11.2µM* | 0.1
O=C(c1cccc(F)c1)N1CCc2ccccc2C1 | 26.5% | -0.9% | 0.2% | 27.4% | -2.3
SMILES | p53 reactivator | Mito fusion act | TCR act | BRCA1 expr up | IL2 activator
Fc1ccc(CSc2ccc(-c3ccco3)nn2)cc1 | ? | -0.5% | -10.0%[46.1 µM] | 7.08µM* | 1.9
CN(C(=O)C1CCC(=O)N(Cc2cccc(F)c2)C1)C1CCCCC1 (stereo not given) | -4.4% | 9.6% | -1.1% | 7.94µM* | 6.9
COc1ccc(C(=O)Nc2cnc3ccccn3c2=O)cc1 | 2.0% | 6.2% | -0.8% | 4.47µM* | -0.6
CSc1nc(N)c2ncn([C@@H]3O[C@H](COP(=O)(O)OP(=O)(O)O)C(O)[C@H]3O)c2n1 (stereo not given in full) | nt | -58.2% | nt | nt | nt
Cc1ccc2oc(C(=O)N(C)Cc3ccon3)c(C)c2c1 | 20.8% | 0.0% | 2.8% | 8.91µM* | 2.9
CCN(Cc1ccccc1)C(=O)CSc1ncn[nH]1 | 1.7% | -3.2% | 1.1% | -21.6% | -2.8
Cc1cc(/C(N)=N/OC(=O)c2ccc(Cl)cc2)no1 | 14.5% | 12.0% | 0.0% | 7.94µM* | 3.0
Fc1cccc(CSc2ccc(-c3ccco3)nn2)c1 | ? | 5.0% | -6.8%[46.1 µM] | ? | 0.2
COc1ccc2c(c1)c1c(c(=O)n(CCc3ccccc3)c(=O)n1Cc1ccc(Cl)cc1)n2C | nt | nt | nt | -17.5% | nt
Cc1ccccc1C1=NC(c2ccc(F)cc2F)ON1 (stereo not given) | ? | -4.7% | 2.8% | 22.2% | -0.1

Compound activity from PubChem.
